Rows were chosen to be rich in hits. Some 31% of all compounds tested hit in one or more screens of this group.
CYP2C19 activ = activators of human cytochrome P450 2C19 | activation factor at 5 µM | 96,000 tested, under 10 active | AID 1025 | P33261 | recombinant CYP2C19, luciferin-H EGE luminescence; stronger effect = higher value; 0 = fully inhibited enzyme, 1 = untreated enzyme;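 active = activation factor of at least 2 at 5 µM in the primary screen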;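 also: 0 = wells with 2.5 mM tranylcypromine and 1 = vehicle-only wells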
Target sequence (P33261 whole entry, looked up): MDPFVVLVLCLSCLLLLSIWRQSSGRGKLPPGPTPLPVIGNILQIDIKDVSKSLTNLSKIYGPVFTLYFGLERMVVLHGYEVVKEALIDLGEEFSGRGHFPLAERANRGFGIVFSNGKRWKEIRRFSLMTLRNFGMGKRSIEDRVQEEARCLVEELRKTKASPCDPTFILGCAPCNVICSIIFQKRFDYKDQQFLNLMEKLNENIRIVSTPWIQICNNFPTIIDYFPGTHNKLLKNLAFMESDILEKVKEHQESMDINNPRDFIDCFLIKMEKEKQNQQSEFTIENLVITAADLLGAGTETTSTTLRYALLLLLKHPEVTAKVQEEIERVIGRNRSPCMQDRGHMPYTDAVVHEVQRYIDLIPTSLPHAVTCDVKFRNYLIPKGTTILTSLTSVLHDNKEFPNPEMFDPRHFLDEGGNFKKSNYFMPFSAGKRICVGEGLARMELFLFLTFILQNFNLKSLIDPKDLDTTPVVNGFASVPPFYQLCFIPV
PLAP act = activators of human placental alkaline phosphatase; AID 696; P05187; activation fold at 20 µM; hit rate 1.2% among 96,000; purified PLAP enzyme, luminescent substrate read-out; stronger effect = higher value; in the data active = activation fold above about 2
CYP2C9 inhib = human CYP2C9 inhibition. P11712. inhibition, % at 5 µM. hit rate 20% among 96,000. CYP2C9 Supersomes, luciferin-H conversion, luminescence;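 active = blocking of liver enzyme CYP2C9 beyond about 50% at 5 µM, limit read from the data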
CYP2C9 activ = CYP2C9 (human) activation; hit rate 1.4% among 96,000; AID 1024; activation factor at 5 µM; recombinant CYP2C9, luciferin-H conversion, luminescence; stronger effect = higher value; factor 1 = untreated enzyme, 0 = blocked; P11712;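 active = activation factor of 2 or more for CYP2C9 at a 5 µM dose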;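 also: 0 = sulfaphenazole-blocked wells and 1 = vehicle-only wells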
CYP2C19 inh = blocks human cytochrome P450 2C19. AID 778. inhibition, % at 5 µM. CYP2C19 Supersomes, luciferin-H EGE luminescence, 30 min. P33261. hit rate 21% among 96,000;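 active = CYP2C19 inhibition above a set limit at 5 µM in the primary screen, cut at about 50% in these data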;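 also: plate controls were negative control wells for no effect and 2.5 mM tranylcypromine positive control for full effect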
* marks the source's active call; other numbers are inactive results; · = no result given.

SMILES | CYP2C19 activ | PLAP act | CYP2C9 inhib | CYP2C9 activ | CYP2C19 inh
COc1cc(C(=O)NC2CC3CCCC(C2)N3CC(=O)Nc2ccccc2)cc(OC)c1OC (stereo not given) | 0.2 | 1.6 | 97* | 0 | 81*
Cc1ccc2c(CC(=O)N3CCN(S(=O)(=O)c4ccc5c(c4)OCCO5)CC3)coc2c1 | 0.6 | 1 | 72* | 0.3 | 41
CCOC(=O)CC(N)c1ccc2c(c1)OCO2 (stereo not given) | 0.5 | 0.9 | 8 | 0.9 | 52*
COC(=O)c1cc(OC)c(OC)cc1NC(=S)N1CCN(C)CC1 | 0.4 | 1.1 | 3 | 1 | 65*
COC(=O)C1=C(CSc2nncn2C)NC(=O)NC1c1ccc(F)cc1 (stereo not given) | 1 | 0.8 | 3 | 1 | -4
C/C(N)=C(/C#N)C(=O)CSc1ccc2c(c1)OCCO2 | 0.1 | 1.1 | 19 | 0.8 | 95*
COc1ccc(N2CCN(C(=O)c3ccc(-n4nc(C)cc4C)cc3)CC2)cc1 | 0.7 | 1.4 | 33 | 0.7 | 33
CCCCCC1CC(=O)N(Cc2ccc(Cl)cc2)C(=O)N1 (stereo not given) | 0.6 | 0.9 | -37 | 1.4 | 40
CCOc1ccc(NC(=O)CN2CCN(CC(=O)Nc3ccc4c(c3)OCCO4)CC2)cc1 | 0.7 | 1.1 | 17 | 0.8 | 34
O=C1CN(c2ccc(Cl)cc2)C(=O)CN1NC(=S)Nc1ccc(Cl)cc1 | 1.1 | 1 | -6 | 1.1 | -13
COC(=O)N1CC(=O)N(OC)C1c1ccc(Cl)cc1Cl (stereo not given) | 0.1 | 1.1 | -7 | 1.1 | 87*
Cc1cc(/C=C2\SC(=Nc3ccc(F)cc3)NC2=O)c(C)n1-c1ccc(S(N)(=O)=O)cc1 | 0.8 | 1.7 | 41 | 0.6 | 17
Fc1cccc(NCc2cn3ccccc3n2)c1 | 0.2 | 1.3 | 32 | 0.7 | 78*
Cc1nc(Cl)c(C#N)cc1-c1ccccc1 | 0.1 | 0.9 | 20 | 0.8 | 86*
O=C(Nc1c(F)cc(F)cc1Br)c1cc(-c2ccc(O)cc2)on1 | 0.1 | 0.9 | -58 | 1.6 | 87*
CCC(CC)C(=O)Nc1cccc(C(=O)Nc2ccc3c(c2)OCO3)c1 | 0.2 | 0.9 | 88* | 0.1 | 84*
COC(=O)c1ccc(Cl)c(NC(=O)CSc2ncn[nH]2)c1 | 0.3 | 1.8 | 41 | 0.6 | 74*
O=C(Nc1ccc2c(c1)OCCO2)C1CCN(S(=O)(=O)c2cccs2)CC1 | 0.3 | 1.4 | 58* | 0.4 | 67*
COc1ccc(C2=NOC(Cn3c(Cc4ccc(Cl)cc4)nc4c3c(=O)n(C)c(=O)n4C)C2)cc1 (stereo not given) | 0.3 | 1.6 | 82* | 0.2 | 74*
Cc1ccc(S(=O)(=O)N(CC(=O)NCc2ccncc2)C2CCCCC2)cc1 | 0 | 1.8 | 93* | 0.1 | 99*
N#C/C(=C\N1CCN(Cc2ccc3c(c2)OCO3)CC1)c1nc2ccccc2s1 | 0.1 | 1.2 | 49 | 0.5 | 89*
C=C(C)CC1Nc2ccccc2NC1CC(=C)C (stereo not given) | 0.8 | 0.9 | -9 | 1.1 | 16
COc1ccc(CCNC(=O)c2cc3c(=O)n4cccc(C)c4nc3n(Cc3ccncc3)c2=N)cc1 | 0.1 | 1.6 | 87* | 0.1 | 90*
CCCCN(C)CCNC(=O)Cn1c(=O)sc2ccccc21 | 1.1 | 1 | -5 | 1.1 | -7
COc1ccc2nc(SCC(N)=O)[nH]c2c1 | 1.1 | 1.1 | -16 | 1.2 | -13
SMILES | CYP2C19 activ | PLAP act | CYP2C9 inhib | CYP2C9 activ | CYP2C19 inh
CCOC(=O)c1nnn(-c2nonc2-n2cccc2)c1C | 0.6 | 1.3 | 41 | 0.6 | 44
CCCC1C2C(=O)N(c3ccccc3OCC)C(=O)C2ON1c1ccccc1 (stereo not given) | 0.7 | 1.8 | 47 | 0.5 | 26
COc1cccc(C2CC(c3cccs3)Nc3ncnn32)c1 (stereo not given) | 0.7 | 0.9 | 0 | 1 | 32
C/C(Cn1nc([N+](=O)[O-])cc1C)=N\NC(=O)c1cccc(Br)c1 | 0.4 | 1.3 | 8 | 0.9 | 59*
CCOC(=O)c1c(C)n(C)c2ccc(O)c(S(=O)(=O)c3ccccc3)c12 | 1 | 1 | -8 | 1.1 | 0
CSc1ccc(C2C(C#N)=C(N)Oc3c2ccc(=O)c2c(C)oc(C)c32)cc1 (stereo not given) | 0.8 | 1.3 | 59* | 0.4 | 17
Cc1ccc(C)c(NC(=O)CCn2nc(C)cc2C)c1 | 0.9 | 1 | -16 | 1.2 | 11
NC(=O)CSc1nnc2n(-c3ccccc3)c(=O)c3c4c(sc3n12)CCCCC4 | 0.6 | 1.4 | 21 | 0.8 | 35
CCC(CC)C(=O)Nc1c(C)n(C)n(-c2ccccc2)c1=O | 1 | 0.9 | 51* | 0.5 | 3
COc1cc(SC#N)ccc1N=Cc1c(C)[nH]n(-c2cccc3ccccc23)c1=O | 0.9 | 1.1 | 16 | 0.8 | 14
O=c1oc(-c2ccc(Br)o2)nc2ccccc12 | 0.2 | 0.9 | 7 | 0.9 | 77*
Cc1ccc(NC(=O)Cn2cccc2)cc1Cl | 0.5 | 1.4 | 4 | 1 | 52*
CCOc1cc(NC(=O)c2ccco2)c(OCC)cc1NC(=O)CCc1ccc(OC)cc1 | 1.1 | 1.1 | -10 | 1.1 | -11
CCC(C)C(=O)N1c2ccccc2C(=C2SC(C(=O)OC)=C(C(=O)OC)S2)C(=S)C1(C)C (stereo not given) | 0.2 | 1.1 | 72* | 0.3 | 76*
O=C(NC1(C(F)(F)F)Oc2ccccc2O1)N1CCCC1 | 0.9 | 1.1 | 20 | 0.8 | 13
CCn1c(SCC(N)=O)nnc1-c1ccc(OC)c(OC)c1 | 1 | 1 | -12 | 1.1 | -1
O=C(NCCC1=CCCCC1)c1ccc(Br)o1 | 0.1 | 1.1 | 59* | 0.4 | 90*
CCNC(=O)c1ccccc1NC(=O)c1cccc(S(=O)(=O)N2CCC(C)CC2)c1 | 0.4 | 0.9 | 68* | 0.3 | 59*
O=C(NCCN1CCCC1)c1ccc(CS(=O)(=O)c2c(Cl)cccc2Cl)o1 | 1.1 | 1 | -6 | 1.1 | -12
Cc1cc(C)c(NC(=O)c2ccc(CN3CCc4ccccc4C3)cc2)c(C)c1 | 0.8 | 2.3* | 27 | 0.7 | 18
CC(C)c1cc(C(F)(F)F)n2nc(C(=O)Nc3ccc4c(c3)OCO4)cc2n1 | 0.8 | 1 | 32 | 0.7 | 22
COc1ccc(NC(=O)Cn2nnc(-c3ccccc3NC(=O)C3CC3)n2)cc1 | 0.1 | 0.8 | 44 | 0.6 | 94*
Cc1ccc(C)c(N2CCN(C(=O)Cn3cccc3)CC2)c1 | 0.8 | 1 | 0 | 1 | 20
O=C1CC(N2CCN(C/C=C/c3ccccc3)CC2)C(=O)N1Cc1cccs1 (stereo not given) | 0.4 | 1.5 | 36 | 0.6 | 55*

Screens deposited in PubChem BioAssay by Sanford-Burnham Center for Chemical Genomics.
